# VDR inhibitor: vitamin D3 receptor (human) inhibition; P11473; VDR-SRC2-3 peptide fluorescence polarization, 2 h; Potency, µM, inactives show max response, negative = inhibition, hits mostly inhibitors; 400,000 compounds, 0.93% hits; AID 504847
#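 The screen uses fluorescence polarization to detect compounds that interfere with recruitment of the SRC2-3 coactivator peptide to VDR; plates are read after 2 h at room temperature.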
# ALOX12 inh: ALOX12 (human) lipoxygenase inhibition; Potency, µM (top dose mostly 108 µM), without a hit: at the highest dose activity change, negative = inhibition, usual class: inhibitors; P18054; purified 12hLO, xylenol orange hydroperoxide absorbance; 580,000 compounds, 1.1% hits; AID 1671190
# Target sequence (P18054 whole entry, looked up): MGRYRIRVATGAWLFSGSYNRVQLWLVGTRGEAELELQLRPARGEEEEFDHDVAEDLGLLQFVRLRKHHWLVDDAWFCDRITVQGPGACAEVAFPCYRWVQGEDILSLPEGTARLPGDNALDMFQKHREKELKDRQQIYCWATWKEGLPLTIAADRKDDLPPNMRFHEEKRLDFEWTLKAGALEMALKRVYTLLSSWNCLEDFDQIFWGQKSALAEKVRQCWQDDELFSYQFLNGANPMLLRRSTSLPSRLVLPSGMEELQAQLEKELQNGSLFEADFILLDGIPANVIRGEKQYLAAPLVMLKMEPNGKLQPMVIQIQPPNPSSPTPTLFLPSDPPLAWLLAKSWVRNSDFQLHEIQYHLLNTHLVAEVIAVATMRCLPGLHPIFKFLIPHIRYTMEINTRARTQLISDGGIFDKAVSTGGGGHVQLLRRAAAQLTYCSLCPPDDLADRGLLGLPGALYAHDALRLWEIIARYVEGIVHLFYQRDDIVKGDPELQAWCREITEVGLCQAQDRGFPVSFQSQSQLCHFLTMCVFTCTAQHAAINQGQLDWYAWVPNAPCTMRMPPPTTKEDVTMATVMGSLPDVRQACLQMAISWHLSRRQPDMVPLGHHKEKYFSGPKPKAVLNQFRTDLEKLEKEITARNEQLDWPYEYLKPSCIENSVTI
#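 Purified human 12hLO at 150 nM in 25 mM Hepes, 0.01% Triton X-100, pH 7.0, preincubated 15 min at room temperature with compound. Reaction started with 40 uM arachidonic acid, 30 min at room temperature. Hydroperoxide measured by Fe-xylenol orange, 573/405 nm absorbance ratio.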
# PLK1 PBD block: blocks phosphopeptide binding to human PLK1 polo-box domain | P53350 | Plk1 PBD binding of FITC phosphopeptide, fluorescence polarization | Potency, µM, for the others: max response, negative = inhibition, hits mostly inhibitors | 360,000 compounds, 2.8% hits | AID 720504; also: series mostly up to about 57 µM; nearly all actives have a fitted effect of over 65% in size
# Sfp PPTase inh: Sfp phosphopantetheinyl transferase inhibition; AID 1490; Potency, µM, for inactives: largest response in the series, negative = inhibition, most hits filed as inhibitors; Biochemical Sfp PPTase activity, qHTS; 310,000 compounds, 3.5% hits; Q9F4F7;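 also: the enzyme is Sfp with the accession as filed and its product quenches rhodamine fluorescence; 0% = enzyme reaction without inhibitor and -100% = no enzyme wells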
#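 Step 1, compound plus 15 nM Sfp-PPTase, 15 min, room temperature. Step 2, add rhodamine-CoA (5 uM) and BHQ-2-YbbR (12.5 uM). Step 3, read 525/598 nm fluorescence at 0 and 30 min.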
# Numbers without * were called inactive; i = inactive; ? = inconclusive; · = no result shown; [ ] = dose if it differs, or a comment. A selection: hits, their analogues and other compounds. The true share with any hit is near 4.2%. Calls follow the shape of the dose curve; as a rule, active = well fitted curve in the direction sought with a large enough effect; inconclusive = small, poorly fitted or top-dose-only effect, or another doubt; inactive = no such curve, though single readings can be large; an effect the other way counts as inactive or inconclusive. Unless noted, % is scaled to controls: 0 for no effect and ±100 for the full control effect; potency is read from the fitted curve at half-maximal effect.
SMILES,VDR inhibitor,ALOX12 inh,PLK1 PBD block,Sfp PPTase inh
Cc1nnc(N2C(=O)C(O)=C(C(=O)c3ccco3)C2c2ccc(C(C)(C)C)cc2)s1 (stereo not given),-7.9%,7.94µM*,?,1.4%
COc1cc(CN2CCN(Cc3ccc(C(F)(F)F)cc3)CC2)cc(OC)c1OC,-8.1%,?,-6.5%,20µM*
COc1ccc(Nc2ncccc2C(=O)Nc2ccccc2)cc1,-27.3%,-21.4%,2.67µM*,-12.9%
COc1ccc(NC(=O)CCCn2cnc3ccccc3c2=O)cc1,5.9%,-69.5%,?,50.1µM*
CC(C)c1c(O)ccc2c1CC[C@H]1C(C)(C)CCC[C@]21C,-13.2%,-12.2%,-17.9%,·
CN(C)C(=O)c1cn(-c2ccccc2)nc1-c1cc2ccccc2o1,10.9%,3.9%,-2.8%,-1.4%
CCOc1ccccc1N1CC(C(=O)N2CCN(Cc3ccc(C#N)cc3)CC2)CC1=O (stereo not given),12.0%,1.4%,2.7%,·
Cc1cc2oc(=O)cc(CN3CCN(C)CC3)c2cc1Cl,·,-25.0%,·,·
Cc1cc(C)cc(-n2c(C)cc(C(=S)N3CCOCC3)c2C)c1,-22.4%,-29.0%,18.9µM*,?
Cc1ccc([N+](=O)[O-])cc1S(=O)(=O)n1ccnc1C,?,-4.6%,4.23µM*,9.3%
O=C1c2cccc3c(O)ccc(c23)C(=O)N1c1ccc(Cl)cc1,37.9%,?,4.74µM*,?
O=C(C1=NO[C@@H]2CN(Cc3ccsc3)C[C@H]12)N1CCOCC1,·,19.3%[176 µM],·,·
O=C(COC(=O)Cc1ccc(-c2ccccc2)cc1)NCc1ccccc1,?,-8.2%,26.7µM*,3.4%
COc1ccc(-c2ccc3nnc(CNC(=O)c4ccc(OC)cc4C)n3n2)cc1,·,-1.6%,·,·
COc1ccc(Cc2nnc(NC(=O)Nc3ccc(F)cc3)s2)cc1OC,?,11.4%,18.9µM*,-2.2%
Cc1ccc(/C=N/NC(=O)c2c(-c3ccccc3)noc2C)c(O)c1,·,?,·,24.7%
O=C(C1CC1)N1CCOc2ccc(CN3CCCC3)cc2C1,·,75.2%,·,·
C=CCOn1c(=O)c(-c2ccc(OC)cc2)[n+]([O-])c2ccccc21,-5.0%,?,11.9µM*,-2.5%
Cc1noc(C)c1CSc1nc2ccccc2nc1NS(=O)(=O)c1ccc(Cl)cc1,-6.7%,·,5.97µM*,4.8%
CC(=O)c1c(NC(=O)c2ccccc2)[nH]c(-c2ccccc2)nc1=S,34.5%,39.8µM*,-0.2%,25.3%
Cc1cc(CN2C[C@@H](COCC3CC3)[C@H](c3ccccn3)C2)n(C)n1,·,53.4%,·,·
O=C(O)CCCC(=O)N1Cc2ccccc2CC2(CCCCN2Cc2ccncc2)C1 (stereo not given),·,-2.0%[6.33 µM],·,·
COC1=C2C[C@@H](C)C[C@H](OC)[C@H](O)[C@@H](C)/C=C(\C)[C@H](OC(N)=O)[C@@H](OC)/C=C\C=C(/C)C(=O)NC(=CC1=O)C2=O,?,·,·,-17.0%
CCC(=O)Nc1nc(=S)ss1,44.7µM*,?,21.2µM*,10µM*
CC1CCC2C(=O)N(c3ccc(C(=O)Oc4cccc5cccnc45)cc3)C(=O)C2C1 (stereo not given),-1.6%,-12.1%,0.0%,10µM*
SMILES,VDR inhibitor,ALOX12 inh,PLK1 PBD block,Sfp PPTase inh
CCOC(=O)c1c(NC(=O)C2CCCO2)sc2c1CCC2 (stereo not given),-10.1%,-6.0%,-4.6%,-12.2%
CN(C)S(=O)(=O)c1cccc(NC(=O)COC(=O)c2ccc3ccccc3n2)c1,-7.2%,8.9%,9.7%,·
CCN(C(=O)c1ccc(F)cc1)C1CC1,·,2.5%,·,·
O=C1C2C3CCC(O3)C2C(=O)N1c1cc(OCC(F)F)cc([N+](=O)[O-])c1 (stereo not given),10.0%,-3.6%,-6.1%,·
COc1ccc(C)cc1NC(=O)CSc1nnc(-c2ccco2)n1N,12.4%,-17.0%,-7.4%,8.4%
CS(=O)(=O)N1CCN(C(=O)C2CC(=O)N(c3n[nH]c4ccccc34)C2)CC1 (stereo not given),·,45.8%,·,·
Cc1cc(S(=O)(=O)NCc2ccncc2)c(C)cc1Br,-0.9%,-15.7%,-6.3%,4.8%
CCn1c(C)nc2cc(C(=O)NNS(=O)(=O)c3ccccc3F)ccc21,10.2%,4.47µM*,-14.9%,13.1%
CC(C)Nc1ncnc2c1CN(C1CCCNC1)C(=O)CN2C (stereo not given),·,3.98µM*,·,·
O=C(NCCN1CCC(n2c(=O)[nH]c3cc(Cl)ccc32)CC1)c1ccc(F)cc1,·,39.8µM*,·,·
Cc1cc(Cl)ccc1OCC(=O)Nc1cccc(S(=O)(=O)N2CCCC2)c1,-9.8%,203.6%,-0.7%,·
O=c1[nH]c2ccc(-c3csc(NC4CCCC4)n3)cc2[nH]1,·,35.5µM*,·,·
NC1=NC(S)C2N=CN=C2N1 (stereo not given),?,·,·,56.2µM*
Cc1ccc(-n2c(-c3ccccc3)cc(C=Nc3ccc(C)c(C)c3)c2-c2ccccc2)cc1,·,20µM*,·,·
NC(=O)c1ccccc1NC(=O)C1CCCO1 (stereo not given),-2.1%,9.6%,-8.8%,2.5%
Cc1cc(C(=O)OCC(N)=O)c(C)n1-c1ccccc1,79.4µM*,i,23.8µM*,-13.1%
Cc1ccc(C)n1Cc1ccc(C(=O)O)cc1,23.8%,·,2.99µM*,?
COc1ccc(-c2nnc(SC(C(=O)N3CCOCC3)c3ccccc3)n2C2CCCCC2)cc1 (stereo not given),·,4.9%,·,·
O=C(O)CCCN1C(=O)C(=O)/C(=C(/O)c2ccccc2)C1/C=C/c1ccccc1 (stereo not given),?,?,13.4µM*,8.0%
[N-]=[N+]=CC(=O)c1ccnc(C(=O)C=[N+]=[N-])c1,-9.6%,-6.9%,26.7µM*,-9.4%
Cc1cc(C)c(C#N)c(SCc2ccccc2)n1,10.4%,-20.0%,-21.7%,?
CC(C)(C)N1C(=O)c2ccccc2NC(=O)N1Cc1ccccc1,-4.7%,18.7%,-1.2%,12.3%
CN(C)S(=O)(=O)N1CCC(c2cc(-c3ccccc3)n[nH]2)CC1,·,30.3%,·,·
CC(=O)OC1C=C[C@]2(C)C(CC(OC(C)=O)[C@@]3(C)C4=CC(=O)OC(c5ccoc5)[C@]4(C)CCC23)C1(C)C (stereo not given in full),56.2µM*,·,·,-17.9%
Cc1ccc(N2C(=O)c3cccc4c(C(=O)O)ccc(c34)C2=O)cc1,·,-18.0%,-3.9%,19.0%
CS(=O)(=O)N1CCCCC1c1cc(C(=O)Nc2ccc3c(c2)OCO3)no1 (stereo not given),·,-9.2%,-14.3%,·
O=C(COc1ccc(-n2cnnn2)cc1)N1CCN(S(=O)(=O)c2ccc3ccccc3c2)CC1,·,44.7µM*,·,·
NC(=O)CC(NC(=S)NCc1ccccc1)C(=O)O (stereo not given),-5.9%,?,21.2µM*,?
COc1ccc(N(CC(=O)Nc2cc(C)cc(C)c2)S(=O)(=O)c2ccccc2[N+](=O)[O-])c(OC)c1,0.3%,-19.0%,-6.5%,5.9%
O=C(Oc1ccc(C(=S)N2CCOCC2)cc1)c1ccc([N+](=O)[O-])cc1,-6.0%,0.0%,-3.9%,-5.8%
